Source: PubChem (NMMLSC)
An excerpt weighted towards active compounds, which were near 2.5% of everything screened.
MEKK2 WT-MEK5 = modulators of MEK5 binding to wildtype MEKK2, primary screen, biochemical, multiplex bead flow cytometry, Alexa488-MEK5. actives 1.1% (n = 290,000). binding response (% of control), % at 10 µM. Alexa488-MEK5 binding to MEKK2 WT; actives lie on both sides. AID 1531, 2009. Mitogen-activated protein kinase kinase kinase 2 (Homo sapiens), Q9Y2U5; in the data active = binding response below about 67% or above about 130%
GRK2 inh = compounds blocking aptamer binding on GRK2 – biochemical, human GRK2, bead flow cytometry, HTS, primary screen | actives 0.59% (n = 330,000) | inhibition of aptamer binding, % at 10 µM | Beta-adrenergic receptor kinase 1 (Homo sapiens), P25098 | FAM-aptamer displacement from GRK2;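 active = inhibition of aptamer binding above 40%, roughly 3 SD of noise, on plates passing a quality check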;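 note: median bead fluorescence of bound FAM aptamer so fluorescent compounds give negative values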
Target sequence (P25098 whole entry, looked up): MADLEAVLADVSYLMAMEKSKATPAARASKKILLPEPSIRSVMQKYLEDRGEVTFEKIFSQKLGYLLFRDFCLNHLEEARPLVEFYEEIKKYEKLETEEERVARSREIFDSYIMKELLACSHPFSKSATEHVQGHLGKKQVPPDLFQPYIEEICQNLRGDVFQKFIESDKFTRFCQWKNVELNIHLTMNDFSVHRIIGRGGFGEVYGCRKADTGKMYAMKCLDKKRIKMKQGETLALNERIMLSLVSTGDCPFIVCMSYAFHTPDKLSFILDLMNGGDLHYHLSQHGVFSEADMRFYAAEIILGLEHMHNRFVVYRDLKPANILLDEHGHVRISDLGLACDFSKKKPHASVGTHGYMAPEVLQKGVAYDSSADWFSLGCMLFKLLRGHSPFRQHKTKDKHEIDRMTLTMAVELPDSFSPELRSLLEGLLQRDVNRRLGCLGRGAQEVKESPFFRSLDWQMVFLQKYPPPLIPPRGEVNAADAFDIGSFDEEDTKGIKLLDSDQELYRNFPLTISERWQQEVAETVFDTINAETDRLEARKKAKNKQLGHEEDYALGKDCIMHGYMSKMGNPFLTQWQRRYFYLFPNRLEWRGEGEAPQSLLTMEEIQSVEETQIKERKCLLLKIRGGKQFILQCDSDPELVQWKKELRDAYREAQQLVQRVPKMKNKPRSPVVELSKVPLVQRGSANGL
MEKK2 mut-MEK5 = MEK5 binding signal on mutant MEKK2 PB1, primary screen, biochemical, multiplex bead flow cytometry, Alexa488-MEK5; Alexa488-MEK5 binding to MEKK2 mutant; percent response, % at 10 µM; actives 0.35% (n = 290,000); AID 1530, 2009; in the data active = percent response above about 24%, passing the limit was not always enough
MEKK3 PB1 HTS = modulators of MEKK3-MEK5 PB1 binding, primary screen, biochemical, wildtype MEKK3, multiplex bead flow cytometry, Alexa488-MEK5. bead-based flow cytometry, Alexa488-MEK5 binding to MEKK3; actives lie on both sides; 0 = blocked by unlabeled MEK5, 100 = vehicle. binding response (% of control), % at 10 µM. Mitogen-activated protein kinase kinase kinase 3 (Homo sapiens), Q99759. actives 1.4% (n = 290,000);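 active = binding response more than 3 SD above or below the average of its plate-row segment, actives on both sides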;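 note: Alexa488 bead fluorescence after subtracting the streptavidin-only scavenger bead signal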
GRK2 inh confirm = GRK2 aptamer-displacing inhibitors, retest, confirmation, biochemical, cherry pick 1, bead flow cytometry | AID 504451, 2011 | actives 4% (n = 2,000) | shares compounds with GRK2 inh | aptamer displacement, % at 10 µM | bead-bound GRK2, FAM-aptamer displacement;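 active = aptamer displacement above 40%, near three times the noise of non-fluorescent compounds, on plates passing quality checks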;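 note: negative values mostly reflect intrinsic compound fluorescence rather than true enhancement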
Aptamer quench SP = quenches fluorescent RNA aptamer, GRK2 hit artifact. Carboxyfluorescein RNA aptamer on beads, flow cytometry quenching; active compounds read low. shares compounds with GRK2 inh. fluorescence response (% of DMSO), % at 10 µM. 2,000 tested, under 10 active;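 active = compounds that quench the bead-bound fluorescent RNA probe, cutting fluorescence to under half of the solvent control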;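 note: counterscreen run without GRK2 so only probe quenching by compound is measured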
GRK2 confirm 2 = GRK2 aptamer-displacing inhibitors, hit retest, confirmation, biochemical, cherry pick 2, bead flow cytometry; inhibition of aptamer binding, % at 10 µM; 360 tested, under 10 active; bead-bound GRK2, FAM-aptamer displacement; shares compounds with GRK2 inh;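 active = inhibition of aptamer binding above 40%, about triple the noise seen with nonglowing compounds, on plates passing quality control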;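 note: negative values mostly come from compounds that fluoresce themselves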
FAM quench CP2 = quenches fluorescent RNA aptamer, GRK2 hit artifact; fluorescence response vs DMSO, % at 10 µM; shares compounds with GRK2 inh; carboxyfluorescein RNA aptamer beads, flow cytometry quenching; active compounds read low; 360 tested, under 10 active;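 active = response vs DMSO under 50%, meaning signal dropped by over half, treated as fluorescence quencher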;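 note: labelled aptamer on streptavidin beads without GRK2 as a quench counter-screen; 100% = bead fluorescence of DMSO wells and lower means quenching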
Numbers without * were called inactive; · = no result given.

SMILES	MEKK2 WT-MEK5	GRK2 inh	MEKK2 mut-MEK5	MEKK3 PB1 HTS	GRK2 inh confirm	Aptamer quench SP	others
O=C(/C=C/c1ccccc1)Nc1ccc2c(c1)C(=O)NC2=O	100	3	1	102	·	·
CCOC(=O)C1=C(N)OC(C)=C(C#N)C1c1ccco1 (stereo not drawn)	101	0	0	98	·	·
Cc1cc(C(F)(F)F)nc(SCC(=O)NC2CC3CCC2C3)n1 (stereo not drawn)	95	53*	-4	95	-2	98
CCCN(CCC)S(=O)(=O)c1ccc(C(=O)NCc2ccco2)cc1	113	64*	10	105	-2	103
COc1ccc2nc(NC(=O)C3CCCN(S(=O)(=O)c4cccc5nonc45)C3)sc2c1 (stereo not drawn)	105	87*	14	102	0	102
N#CCc1ccc(NS(=O)(=O)c2ccc(C3CCCCC3)cc2)cc1	98	78*	2	100	1	97
O=C(C1CCCC1)N1CCN(S(=O)(=O)c2cccc(Cl)c2Cl)CC1	111	68*	6	107	1	98
C=CCSc1nnc(NC(=O)c2cn(CC)c3nc(C)ccc3c2=O)s1	101	0	-1	101	·	·
CC1Sc2ccc(S(=O)(=O)CCC(=O)N3CCc4ccccc43)cc2NC1=O (stereo not drawn)	100	0	2	103	·	·	GRK2 confirm 2=-28;FAM quench CP2=99
CCC(=O)Nc1nnc(SCC(=O)Nc2ccc3c(c2)OCCO3)s1	102	68*	5	100	·	·	GRK2 confirm 2=-9;FAM quench CP2=100
CCCCCCCCc1nc(SCC(C)=O)n[nH]1	92	0	-19	89	·	·
Cc1ccc(CNC(=O)C2CCCN(S(=O)(=O)c3c(C)noc3/C=C/N(C)C)C2)cc1 (stereo not drawn)	105	·	1	102	-2	102
O=C(CCC1CCCN(C(=O)CCN2CCCCC2=O)C1)NCc1ccccc1F (stereo not drawn)	95	17	0	97	-5	101
CC(C)NC(=O)CC1(C(=O)NCc2ccc(Cl)cc2)CCCC1	101	50*	1	98	·	·	GRK2 confirm 2=-1;FAM quench CP2=104
Cc1ccc(S(=O)(=O)N(C)CC(=O)O/N=C(\N)c2ccccn2)cc1	97	100*	8	95	1	102
O=C(NCc1ccccc1Cl)C1CCCN(S(=O)(=O)c2cccc3nonc23)C1 (stereo not drawn)	95	1	-3	99	0	96
Cc1nc2sc(C(=O)OC(C)C)c(N)c2c(C)c1C	100	1	-2	104	·	·
c1coc(CNc2c3c(nc4ccccc24)CCC3)c1	94	0	-9	88	·	·	GRK2 confirm 2=2;FAM quench CP2=101
Cn1c(CSCc2ccc(F)cc2)nnc1SCC(=O)Nc1nccs1	104	2	1	103	·	·
Cc1ccc(N(CN2CCCC2=O)C(=O)c2ccccc2)cc1	102	67*	2	99	1	99
O=c1nc(-c2ccccc2)cc(C(F)(F)F)[nH]1	96	0	-5	95	·	·
c1ccc(Cn2ncc3ccccc32)cc1	93	26	-2	95	2	98
Cc1ccc2[nH]c3c(=O)n(CC(=O)NCCCN4CCN(c5ccc(F)cc5)CC4)ncc3c2c1	110	45*	3	104	24	98
Cc1ccc(O)c(C(=O)c2cnc3c(c2)CN(CCC(C)C)C(=O)N3)c1	105	43*	1	107	-2	98
COc1cccc(CNc2ccc3[nH]c(=O)[nH]c3c2)c1OCc1ccccc1F	101	91*	5	106	3	101
SMILES	MEKK2 WT-MEK5	GRK2 inh	MEKK2 mut-MEK5	MEKK3 PB1 HTS	GRK2 inh confirm	Aptamer quench SP	others
CC(=O)N1CCc2cc(S(=O)(=O)CCC(=O)NCc3cccs3)ccc21	·	2	·	·	·	·	GRK2 confirm 2=10;FAM quench CP2=99
O=C(OCC1OC(n2ccc(=O)[nH]c2=O)C(Cl)C1O)c1ccccc1 (stereo not drawn)	101	4	5	102	·	·
CCCc1ccc(Oc2c(-c3ccc(O)c(C)c3O)n[nH]c2C)cc1	94	3	-3	98	·	·
COc1ccc(NC(=O)CSc2nc3n[nH]c(C)c3c(=N)n2-c2ccc(Cl)c(C)c2)cc1OC	104	0	4	103	·	·
Cc1ccc(CONC(=O)c2cccc([N+](=O)[O-])c2)cc1	·	43*	·	·	·	·	GRK2 confirm 2=-11;FAM quench CP2=100
CSCCC(=O)N1C(C)CCCC1C(=O)O (stereo not drawn)	108	2	7	110	·	·
Cc1cc(C)nc(SCNC(=O)c2ccccc2)n1	98	48*	1	96	-2	99
CC1Sc2ccc(S(=O)(=O)CCC(=O)NCc3ccccc3)cc2NC1=O (stereo not drawn)	102	35	8	106	·	·	GRK2 confirm 2=-12;FAM quench CP2=101
COc1cccc(/C=C/C(=O)NNC(=O)CCN2CCN(Cc3ccccc3)CC2)c1	96	0	-2	96	·	·
NC(=O)CSc1nnc(-c2cccnc2)n1CCc1ccccc1	101	0	7	105	·	·
CCS(=O)(=O)N1CCN(C(=O)CC(C)C)CC1	101	0	-2	104	·	·
CSc1nc2nc3c(cc2c(=O)n1-c1ccccc1)COC(C)(C)C3	95	0	-5	96	·	·
O=C(NCc1ccccc1CN1CCCC1)C1CCN(C(=O)c2ccc(F)cc2)CC1	·	69*	·	·	-46	120
Cc1ccc(C(=O)Nc2cccc(C(F)(F)F)c2)cc1NC(=O)c1c[nH]c2cc(C(F)(F)F)ccc2c1=O	·	0	·	·	-14	97
N#C/C(=C\c1ccc(O)c(O)c1)C(=O)c1ccc(O)c(O)c1	·	54*	·	·	2	102
COc1ccccc1C(=O)N1CCCC(c2nc(-c3cc(OC)c(OC)c(OC)c3)no2)C1 (stereo not drawn)	82	4	-6	74	·	·
CC(C)(C)c1nnc(NC(=O)CCS(=O)(=O)c2ccccc2)s1	100	6	3	104	1	97
CCN(C[C@H]1N[C@@](C)(C(=O)OC)[C@H]2C(=O)N(Cc3ccccc3)C(=O)[C@@H]12)S(=O)(=O)c1ccc(C)cc1	·	3	·	·	·	·
CCN(CC)CCn1c(NS(=O)(=O)c2ccc(C)cc2)nc2ccccc21	·	0	·	·	·	·
CN(C(=O)c1cc2c(=O)n3ccccc3nc2n1C)C1CCCCC1	101	0	1	102	·	·
